Reference: PubChem BioAssay (Tox21)
Several values for one entry are separate records, joined by “and”; a condition that tells them apart may be missing. Equal values may be shown once. Records with an inconclusive call do not appear. Where a structure was tested more than once in an assay, its records may differ in their call. Activity calls are given as the source filed them. Unless noted, calls come from the whole dose curve; as a rule, active = well fitted curve in the direction sought with a large enough effect in the repeat runs; inconclusive = weak or mixed curves; inactive = no such curve, though single readings can be large; an effect the other way counts as inactive or inconclusive.

Assays:
[1] = qHTS assay to identify small molecule antagonists of the retinoid acid receptor (RAR) signaling pathway - cell viability counter screen (AID 1159551); note: nearly all actives have a fitted effect of over 35% in size; note: potency is the fitted concentration of half-maximal effect
Procedure, shortened: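 Cytotoxicity counter screen: ATP content quantified by CellTiter-Glo luminescence in C3RL4 cells treated 6 hr at 37 C with compound and retinol (1 uM final). Cells plated at 1,000/well and cultured overnight before dosing.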

[2] = qHTS assay to identify small molecule antagonists of the estrogen related receptor (ERR) signaling pathway from Tox21 library - cell viability counter screen (AID 1224834); note: nearly all actives have a fitted effect of over 30% in size; note: potency is the fitted concentration of half-maximal effect
Procedure, shortened: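 CellTiter-Fluor fluorescence, read after 30 min at 37 C, measures viability of ERR cells. Cells plated at 2,000/well and incubated 6 h before pin-tool compound addition, then exposed 17.5 hours at 37 C.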

[3] = molecular target: Luciferin 4-monooxygenase (Photinus pyralis) (UniProt P08659); assay: qHTS assay to identify small molecule inhibitors of firefly luciferase (AID 1224835); note: nearly all actives have a fitted effect of over 25% in size; note: potency is the fitted concentration of half-maximal effect
Chain of Luciferin 4-monooxygenase (Photinus pyralis) (P08659 whole entry, looked up): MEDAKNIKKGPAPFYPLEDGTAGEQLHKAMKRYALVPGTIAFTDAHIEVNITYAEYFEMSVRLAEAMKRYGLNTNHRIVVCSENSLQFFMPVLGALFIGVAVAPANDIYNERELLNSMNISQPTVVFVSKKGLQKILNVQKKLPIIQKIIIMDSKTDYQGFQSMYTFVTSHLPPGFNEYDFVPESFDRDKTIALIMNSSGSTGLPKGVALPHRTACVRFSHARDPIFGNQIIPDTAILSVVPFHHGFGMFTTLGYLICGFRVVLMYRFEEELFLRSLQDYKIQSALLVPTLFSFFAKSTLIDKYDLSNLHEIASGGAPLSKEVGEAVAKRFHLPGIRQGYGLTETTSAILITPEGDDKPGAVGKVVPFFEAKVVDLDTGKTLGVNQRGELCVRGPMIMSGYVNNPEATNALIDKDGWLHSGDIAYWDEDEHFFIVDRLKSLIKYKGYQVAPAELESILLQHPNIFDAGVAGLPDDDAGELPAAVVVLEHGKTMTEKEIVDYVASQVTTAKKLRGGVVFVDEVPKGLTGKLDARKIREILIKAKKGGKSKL
Procedure, shortened: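 Biochemical qHTS: compounds run as interplate titrations against purified firefly enzyme, with D-luciferin and ATP each at its KM concentration. Light output recorded by CCD imaging.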

[4] = qHTS assay to identify small molecule agonists of the constitutive androstane receptor (CAR) signaling pathway - cell viability counter screen (AID 1224836); note: nearly all actives have a fitted effect of over 45% in size; note: potency is the fitted concentration of half-maximal effect
Procedure, shortened: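 Multiplexed viability check: HepG2-CYP2B6-hCAR cells, 15-point compound dosing, 0.75 uM PK11195 final, 23 h at 37 C, CellTiter-Fluor fluorescence.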

[5] = qHTS assay to identify small molecule antagonists of the constitutive androstane receptor (CAR) signaling pathway - cell viability counter screen (AID 1224837); note: nearly all actives have a fitted effect of over 45% in size; note: potency is the fitted concentration of half-maximal effect
Procedure, shortened: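 Cytotoxicity counter-screen: CellTiter-Fluor fluorescence after 23 h compound exposure (15-point qHTS) in double-stable HepG2-CYP2B6-hCAR cells, with 50 nM CITCO added.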

[6] = qHTS assay to identify small molecule antagonists of the estrogen related receptor signaling pathway with the pleiotropic PPARgamma coactivator (PGC) from Tox21 10K library - cell viability counter screen (AID 1224840; active = well fitted cell-killing curve with a large enough effect in the repeat runs, not every such curve was filed as active; note: nearly all actives have a fitted effect of over 40% in size; note: potency is the fitted concentration of half-maximal effect)
Procedure, shortened: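 Counter-screen for cytotoxicity: after 17.5 h compound exposure at 37 C, CellTiter-Fluor reagent added to PGC/ERR cells for 30 min and fluorescence read. Cells were seeded at 2,000 per well 6 h before dosing.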

[7] = qHTS assay to identify small molecule agonists of the hypoxia (HIF-1) signaling pathway - cell viability counter screen (AID 1224844; calls by dose curve; note: nearly all actives have a fitted effect of over 50% in size; note: potency is the fitted concentration of half-maximal effect)
Procedure, shortened: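 Cytotoxicity measured by CellTiter-Glo ATP luminescence in the wells also read for beta-lactamase signal. Cells were HRE-bla ME-180 (2,000/well, 0.5% dialyzed FBS), exposed to compounds for 17 h at 37C.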

[8] = qHTS assay to identify small molecule antagonists of the estrogen related receptor signaling pathway with the pleiotropic PPARgamma coactivator (PGC) from Tox21 10K library (AID 1224841; call rule not given here; note: actives are mostly falling curves and most rising ones were filed inactive; nearly all actives have a fitted effect of over 50% in size; note: potency is the fitted concentration of half-maximal effect)
Procedure, shortened: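 Luminescence (One-Glo, 30 min at room temperature) after 18 h compound treatment at 37 C of PGC/ERR reporter cells plated at 2,000 cells/well and settled 6 h beforehand.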

[9] = qHTS assay to identify small molecule agonists of the estrogen related receptor signaling pathway with the pleiotropic PPARgamma coactivator (PGC) from Tox21 10K library (AID 1224842); note: % is set by controls: 0 for no effect and ±100 for the full control effect; nearly all actives have a fitted effect of over 15% in size
Procedure, shortened: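 PGC/ERR reporter cell line, 2,000 cells per well, incubated 6 h at 37 C before 23 nL compound in DMSO was added. After 18 h at 37 C, One-Glo luminescence read following 30 min at room temperature.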

[10] = molecular target: Thyrotropin receptor (Homo sapiens) (UniProt P16473); assay: qHTS assay to identify small molecule agonists of the thyroid stimulating hormone receptor (TSHR) signaling pathway (AID 1224843; calls by dose curve; note: nearly all actives have a fitted effect of over 45% in size; note: potency is the fitted concentration of half-maximal effect)
Chain of Thyrotropin receptor (Homo sapiens) (P16473 whole entry, looked up): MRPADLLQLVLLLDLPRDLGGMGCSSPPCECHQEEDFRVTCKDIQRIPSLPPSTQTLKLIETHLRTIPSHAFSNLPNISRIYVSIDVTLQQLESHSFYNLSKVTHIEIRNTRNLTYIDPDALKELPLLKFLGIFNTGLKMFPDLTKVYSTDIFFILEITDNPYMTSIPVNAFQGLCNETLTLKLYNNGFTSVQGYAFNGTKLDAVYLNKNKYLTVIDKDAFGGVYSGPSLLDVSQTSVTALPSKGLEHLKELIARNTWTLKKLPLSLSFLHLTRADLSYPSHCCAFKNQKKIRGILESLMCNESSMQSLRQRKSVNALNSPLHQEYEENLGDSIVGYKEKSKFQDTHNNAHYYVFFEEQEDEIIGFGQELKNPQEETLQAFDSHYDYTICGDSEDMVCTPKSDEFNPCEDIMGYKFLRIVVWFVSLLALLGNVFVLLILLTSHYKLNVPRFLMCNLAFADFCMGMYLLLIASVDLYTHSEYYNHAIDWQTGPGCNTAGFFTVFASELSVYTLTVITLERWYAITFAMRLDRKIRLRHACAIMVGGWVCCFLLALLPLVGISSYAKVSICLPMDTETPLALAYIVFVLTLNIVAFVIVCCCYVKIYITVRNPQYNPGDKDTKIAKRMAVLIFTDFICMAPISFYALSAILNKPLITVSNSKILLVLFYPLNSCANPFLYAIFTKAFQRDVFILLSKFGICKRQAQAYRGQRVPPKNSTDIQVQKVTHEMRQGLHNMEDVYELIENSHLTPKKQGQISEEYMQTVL
Procedure, shortened: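 Agonist-mode screen: TSHR HEK293 cells received test chemicals for half an hour at room temperature, then HTRF cAMP detection reagents for one hour prior to fluorescence measurement. Each chemical ran as a 15-concentration series, triplicated.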

[11] = molecular target: Nuclear receptor subfamily 1 group I member 3 (Homo sapiens) (UniProt Q14994); assay: qHTS assay to identify small molecule agonists of the constitutive androstane receptor (CAR) signaling pathway (AID 1224839); note: nearly all actives have a fitted effect of over 15% in size; note: potency is the fitted concentration of half-maximal effect
Chain of Nuclear receptor subfamily 1 group I member 3 (Homo sapiens) (Q14994 whole entry, looked up): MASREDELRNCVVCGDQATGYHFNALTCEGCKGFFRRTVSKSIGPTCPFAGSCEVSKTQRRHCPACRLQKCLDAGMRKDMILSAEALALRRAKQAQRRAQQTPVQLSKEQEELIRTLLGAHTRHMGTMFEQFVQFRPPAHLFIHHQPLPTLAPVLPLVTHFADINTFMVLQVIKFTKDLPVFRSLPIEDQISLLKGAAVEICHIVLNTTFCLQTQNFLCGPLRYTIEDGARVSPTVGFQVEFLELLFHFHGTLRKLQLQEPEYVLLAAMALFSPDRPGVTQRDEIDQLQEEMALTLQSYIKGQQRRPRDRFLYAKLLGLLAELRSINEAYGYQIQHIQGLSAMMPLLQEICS
Procedure, shortened: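 Using human hepatoma HepG2 cells engineered with hCAR and a CYP2B6-2.2kb reporter, 15-concentration compound series were incubated 24 h alongside PK11195 at 0.75 uM final, with luminescence quantified afterwards.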

[12] = molecular target: Nuclear receptor subfamily 1 group I member 3 (Homo sapiens) (UniProt Q14994); assay: qHTS assay to identify small molecule antagonists of the constitutive androstane receptor (CAR) signaling pathway (AID 1224838);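 note: HepG2 cells stably expressing hCAR with CYP2B6 luciferase reporter stimulated by CITCO; nearly all actives have a fitted effect of over 40% in size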; note: potency is the fitted concentration of half-maximal effect
Procedure, shortened: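 Antagonism measured as luciferase signal (ONE-Glo, 30 min, room temperature) in CAR-stimulated cells: HepG2-CYP2B6-hCAR double-stable line exposed 24 hr at 37 C to compound in a 15-point series plus 50 nM CITCO.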

[13] = qHTS assay to identify small molecule antagonists of the retinoic acid receptor (RAR) signaling pathway (AID 1159552; note: potency is the fitted concentration of half-maximal effect; nearly all actives have a fitted effect of over 50% in size)
Procedure, shortened: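 Using a RARE-driven luciferase construct in C3RL4 cells, retinol at 1 uM final provided the agonist stimulus while compounds were co-applied. After 6 hours at 37 C, luminescence was recorded to flag inhibitors of retinol signaling.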

[14] = qHTS assay to identify small molecule agonists of the retinoic acid receptor (RAR) signaling pathway (AID 1159553); note: potency is the fitted concentration of half-maximal effect
Procedure, shortened: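 Luminescence was measured 30 min after luciferase reagent addition at room temperature. Before that, C3RL4 reporter cells (1,000 per well, plated overnight) were treated with compound for 6 hr at 37 C and 5% CO2.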

[15] = qHTS assay to identify small molecule antagonists of the estrogen related receptor (ERR) signaling pathway - cell viability counter screen (AID 1224818);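 note: series mostly up to about 46 µM; viability measured after 17.5 h of compound exposure; % is set by controls: 0 for no effect and ±100 for the full control effect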
Procedure, shortened: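 Cytotoxicity counter screen: fluorescence from CellTiter-Fluor, added after 17.5 h compound exposure at 37 C and read 30 min later. ERR cell line seeded at 2,000 cells/well, preincubated 6 h before dosing.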

[16] = qHTS assay to identify small molecule agonists of the estrogen related receptor (ERR) signaling pathway (AID 1224820); note: % is set by controls: 0 for no effect and ±100 for the full control effect
Procedure, shortened: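 After 6 h plating (2,000 cells/well) and 18 h compound treatment at 37 C, ERR cells were lysed with One-Glo and luminescence read after 30 min at room temperature.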

[17] = qHTS assay to identify small molecule antagonists of the estrogen related receptor signaling pathway with the pleiotropic PPARgamma coactivator (PGC) cell viability counter screen (AID 1224822; note: potency is the fitted concentration of half-maximal effect)
Procedure, shortened: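 Viability counter-screen read by fluorescence intensity after 30 min with CellTiter-Fluor at 37 C; PGC/ERR reporter cells were exposed to compounds for 17.5 h at 37 C following a 6 h preincubation.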

[18] = qHTS assay to identify small molecule agonists of the estrogen related receptor signaling pathway with the pleiotropic PPARgamma coactivator (PGC) (AID 1224823); note: % is set by controls: 0 for no effect and ±100 for the full control effect
Procedure, shortened: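 Luminescence from One-Glo reagent (30 min, room temperature) was read after 18 h compound treatment at 37 C of PGC/ERR cells plated 6 h beforehand; compounds delivered in DMSO by pin tool.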

[19] = qHTS assay to identify small molecule antagonists of the estrogen related receptor (ERR) signaling pathway (AID 1224819; note: nearly all actives have a fitted effect of over 50% in size; note: potency is the fitted concentration of half-maximal effect)
Procedure, shortened: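 LOPAC library screened for antagonism as reduced One-Glo luminescence in ERR reporter cells (2,000/well). Compounds were added after 6 h pre-incubation and left 18 h at 37C; reading followed a 30 min room-temperature reagent step.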

[20] = tested on: estrogen-related receptor alpha (ERRalpha) with PGC-1alpha coactivator, human; assay: qHTS assay to identify small molecule antagonists of the estrogen related receptor signaling pathway with the pleiotropic PPARgamma coactivator (PGC) (AID 1224821; calls by dose curve; note: nearly all actives have a fitted effect of over 50% in size; note: potency is the fitted concentration of half-maximal effect)
Procedure, shortened: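 Luminescence from One-Glo luciferase reagent (30 min, room temperature) measured after 18 h compound treatment at 37 °C. Cells carry the PGC/ERR reporter and were seeded 6 h prior to dosing.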

Measured: Potency

CCCCCCCCCCCCCCCC[n+]1ccccc1
57.5 µM (active) and inactive: [7]
active: [1] 63.9 µM and 54.5 µM and 53.7 µM | [2] 32 µM [middle of 4 runs] | [4] 25.5 µM and 15.4 µM and 13.5 µM | [5] 32 µM and 15.4 µM and 19.1 µM | [6] 53.7 µM [middle of 4 runs]
inactive: [3]

CC(=O)[O-].CC(=O)[O-].O.O.[Cd+2]
inactive: [1]
active: [2] 26.9 µM | [4] 5.37 µM | [5] 6.76 µM | [7] 34.2 µM

COC(=O)N(C(=O)N1COC2(C(=O)OC)Cc3cc(Cl)ccc3C2=N1)c1ccc(OC(F)(F)F)cc1 (stereo not drawn)
inactive: [1] | [3] | [4] | [6] | [9] | [10]
active: [8] 23.7 µM

CC(=[OH+])/C=C(/C)[O-].CC(=[OH+])/C=C(\C)[O-].CC(=[OH+])/C=C(\C)[O-].[Al]
active: [3] 71 µM
inactive: [1] | [2] | [4] | [5] | [7]

Clc1ccc(C(c2ccc(Cl)cc2)C(Cl)(Cl)Cl)cc1
17.4 µM (active) and inactive: [8]
active: [7] 24.7 µM
inactive: [1] | [2] | [3] | [4] | [6]

CCOP(=S)(OCC)SCCS(=O)(=O)CC
inactive: [1] | [3] | [4] | [5] | [6] | [7]

CN(C)CCc1c[nH]c2cccc(O)c12
inactive: [1] | [2] | [3] | [4] | [6] | [7]

CC(C)CCCCCCCOP(=O)(Oc1ccccc1)Oc1ccccc1
inactive: [1] | [2] | [3] | [4] | [9] | [7]
active: [11] 27.4 µM | [10] 24.5 µM

CCN(CC)c1c([N+](=O)[O-])cc(C(F)(F)F)c(N)c1[N+](=O)[O-]
inactive: [1] | [3] | [4] | [12] | [7]
active: [11] 48.6 µM | [10] 13.7 µM

C=CCC1=C(C)C(OC(=O)C2C(C=C(C)C)C2(C)C)CC1=O (stereo not drawn)
active: [13] 61.1 µM | [11] 16.3 µM | [8] 20.5 µM
inactive: [14] | [15] | [16] | [17] | [18] | [3] | [5] | [12] | [9]

O=c1[nH]c2ccccc2n1C1CCN(CCCC(c2ccc(F)cc2)c2ccc(F)cc2)CC1
24.3 µM (active) and inactive: [6]
inactive: [14] | [16] | [18] | [3] | [9] | [10]
active: [13] 61.1 µM | [19] 11.9 µM | [20] 16.2 µM | [2] 30.6 µM and 26.6 µM | [4] 54.5 µM | [8] 27.3 µM and 26.6 µM

Cc1cc(C)c(C2=C(OC(=O)CC(C)(C)C)C3(CCCC3)OC2=O)c(C)c1
inactive: [1] | [2] | [4] | [5] | [12] | [11] | [6] | [8] | [9] | [7]

Clc1ccc(-c2ccccc2)cc1
inactive: [1] | [2] | [4] | [5] | [12] | [11] | [6] | [8] | [9] | [10] | [7]

CCCCOCN(C(=O)CCl)c1c(CC)cccc1CC
active: [11] 27.3 µM | [8] 12.2 µM
inactive: [1] | [3] | [4] | [5] | [12] | [6] | [10]

Clc1ccc(C(c2ccccc2Cl)C(Cl)(Cl)Cl)cc1 (stereo not drawn)
active: [11] 6.9 µM and 1.6 µM | [8] 61.5 µM
inactive: [1] | [3] | [4] | [5] | [12] | [6] | [9]

COc1cc(C=O)cc2c1[C@H](COC(N)=O)[C@]1(OC(C)=O)ON2C[C@H]2[C@@H]1N2C(C)=O
inactive: [1] | [3] | [11] | [6] | [9] | [10]
active: [4] 0.611 µM | [5] 0.433 µM | [12] 0.0486 µM | [8] 1.93 µM | [7] 3.89 µM

C=CC(=O)OCC(COC(=O)C=C)(COC(=O)C=C)COC(=O)C=C
active: [13] 13.7 µM | [14] 1.93 µM | [2] 9.69 µM | [4] 15.4 µM | [5] 8.63 µM | [12] 8.63 µM | [8] 13.7 µM | [10] 8.63 µM | [7] 6.92 µM
inactive: [3] | [11] | [9]

O=C(CCCN1CCC2(CC1)C(=O)NCN2c1ccccc1)c1ccc(F)cc1
inactive: [15] | [19] | [16] | [20] | [18]

c1ccc2c(c1)OCC(C1=NCCN1)O2 (stereo not drawn)
inactive: [17]

CCCCCCCCc1ccc(O)cc1
active: [17] 52.4 µM
